Assay outcomes (PubChem BioAssay)
Sampled rows, rich in hits. Any-hit rate of the full collection: about 2.7%.
Nrf2 inh: Nrf2 qHTS screen for inhibitors; A549 ARE-Fluc reporter, luciferase luminescence, 18-24 h; Potency, µM (doses to about 46 µM), inactives show at the top dose activity change, negative = inhibition, hits mostly inhibitors; hit rate 2.1% among 360,000; further: potency means the concentration at half of the fitted maximal effect; on the % scale 0 is the no-effect control and ±100 the full control effect; nearly all actives have a fitted effect of over 60% in size
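Nrf2 activity is the BugLite luminescence, read 15 min after reagent at room temperature, following CellTiter-Fluor cytotoxicity readout (30 min, 37C). Compound titrations were applied for 18-24 h to 5000 A549 ARE_Fluc cells/well in 5% FBS OPTI-MEM.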
ERG-DNA inh: qHTS for Small Molecule Inhibitors of the ERG Ets/DNA interaction | Potency, µM (series often up to 76.9 µM), without a hit: top-dose FP activity, negative = inhibition, most hits filed as inhibitors | hit rate 0.028% among 370,000 | Transcriptional regulator ERG (Homo sapiens), P11308 | fluorescence polarization, His-ERG Ets domain / labelled DNA; active means well fitted inhibition curve with a large enough effect in the polarisation, with a control signal flat; inconclusive means small, poorly fitted or top-dose-only effect, or effect the other way, or a change in a side signal; inactive means no such curve, though single readings can be large or run the other way; the % refers to the polarisation;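 further: polarization taken with two DNA probes labelled with fluorescein and Texas red; potency means the concentration at half of the fitted maximal effect; % of control where 0% means no effect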
Target sequence (P11308 whole entry, looked up, the tested form may be a part): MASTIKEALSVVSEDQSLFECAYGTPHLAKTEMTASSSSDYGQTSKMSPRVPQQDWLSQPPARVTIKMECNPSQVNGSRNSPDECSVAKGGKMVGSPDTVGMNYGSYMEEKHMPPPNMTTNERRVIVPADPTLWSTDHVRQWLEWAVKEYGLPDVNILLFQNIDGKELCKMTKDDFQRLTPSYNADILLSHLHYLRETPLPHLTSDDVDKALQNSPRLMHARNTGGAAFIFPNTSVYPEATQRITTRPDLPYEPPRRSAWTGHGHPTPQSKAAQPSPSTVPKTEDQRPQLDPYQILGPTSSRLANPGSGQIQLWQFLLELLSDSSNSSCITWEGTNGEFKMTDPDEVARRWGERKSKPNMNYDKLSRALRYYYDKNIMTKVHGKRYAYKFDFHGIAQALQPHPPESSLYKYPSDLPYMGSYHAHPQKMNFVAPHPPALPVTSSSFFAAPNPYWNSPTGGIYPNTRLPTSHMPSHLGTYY
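His-tagged ERG Ets domain (1 uM in the protein solution; 300mM KCl, 50mM Tris-HCl, 1mM EDTA, 1mM DTT, pH 7.5) received compound, then a probe mix of 5 nM fluorescein-DNA and 100nM Texas-615-DNA. Fluorescence polarization was read for both dyes.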
Nrf2 activator: qHTS of Nrf2 Activators; Potency, µM (series often up to 46.1 µM), for the others: at the highest dose activation, usual class: activators; AREc32 ARE-luciferase reporter (MCF7-derived line), luminescence, 24 h; AID 624171, 2012; hit rate 0.31% among 410,000; further: potency means the concentration at half of the fitted maximal effect; % of control where 0% means no effect; nearly all actives have a fitted effect of over 65% in size
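Cells of the AREc32 ARE-luciferase line are plated in OPTI-MEM containing 5% FBS and left overnight at 37 deg C. Compounds are pinned in, incubation continues 24 hr, and firefly luciferase signal is then measured.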
A549 viability: Nrf2 qHTS screen for inhibitors: counterscreen for cytotoxicity; A549 ARE-Fluc cells, CellTiter-Fluor viability, 18-24 h; Potency, µM (doses to about 46 µM), inactives show at the top dose activity change, negative = cytotoxicity, most hits filed as inhibitors; hit rate 0.16% among 390,000; AID 504648, 2011; further: potency means the concentration at half of the fitted maximal effect; on the % scale 0 is the no-effect control and ±100 the full control effect
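A549 ARE_Fluc cells in 5% FBS OPTI-MEM were exposed to compounds in concentration-response for 18-24 h at 37 deg C. Viability was read by CellTiter-Fluor fluorescence (Ex 405/Em 525) after 30 min, before the luciferase read.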
LDHA block: qHTS assay for inhibitors of human lactate dehydrogenase. hit rate 0.15% among 480,000. activity change, % (values are at about 110 or 230 µM). AID 1347041, 2019. purified LDHA, NADH/diaphorase-resazurin fluorescence; hits give low values; in the data active means activity change below about -30%; inconclusive means mostly about -25% to -30%;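 further: plate controls were DMSO wells for no effect and wells without enzyme for full effect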
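Human LDH5 (2 nM) was incubated with 0.06 mM NADH and 0.2 mM pyruvate for 5 min at room temperature in Tris pH 7.4. Remaining NADH was coupled through diaphorase/resazurin, and resorufin fluorescence was read at 0 and 20 min.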
ALOX12 inh: Primary qHTS assay for inhibitors of human arachidonate 12S-lipoxygenase (ALOX12): Round 2. Polyunsaturated fatty acid lipoxygenase ALOX12 (Homo sapiens), P18054. purified 12hLO, xylenol orange hydroperoxide absorbance. Potency, µM (doses to about 108 µM), inactives show at the highest dose activity change, negative = inhibition, actives largely listed as inhibitors. hit rate 1.1% among 580,000. AID 1671190, 2021; further: potency means the concentration at half of the fitted maximal effect; on the % scale 0 is the no-effect control and ±100 the full control effect
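Purified human 12hLO at 150 nM in 25 mM Hepes, 0.01% Triton X-100, pH 7.0, preincubated 15 min at room temperature with compound. Reaction started with 40 uM arachidonic acid, 30 min at room temperature. Hydroperoxide measured by Fe-xylenol orange, 573/405 nm absorbance ratio.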
Starred values were filed as active, the others as inactive; i = inactive; u = inconclusive; x = no result given; ! = not confirmed by another sample. Unless noted, the call rests on the fitted dose curve; in most records, active means well fitted curve in the direction sought with a large enough effect; inconclusive means small, poorly fitted or top-dose-only effect, or another doubt; inactive means no such curve, though single readings can be large; an effect the other way counts as inactive or inconclusive.

SMILES	Nrf2 inh	ERG-DNA inh	Nrf2 activator	A549 viability	LDHA block	ALOX12 inh
CCOC(=O)C1=C(Cc2ccc(OC)cc2)C(=O)c2ccccc2C1=O	-25.5%	5.1%	10.9%	u	48.7	x
CC(C)CN(C(=O)COC(=O)C12CC3CC(CC(C3)C1)C2)c1c(N)n(Cc2ccccc2)c(=O)[nH]c1=O	25.9µM*	11.6%	-0.4%	u	-5.4	-24.6%
COc1ccc(CCNC(=S)NCc2ccc(Cl)c(Cl)c2)cc1OC	-16.2%	-6.0%	-0.3%	6.0%	-11.1	44.7µM*
O=[N+]([O-])c1ccc(/C=N/NC(=S)Nc2ccccc2)o1	3.9%	-0.1%	u	1.5%	-1.1	-22.7%
COC(=O)c1ccc(C(=O)NCCc2ccccc2)cc1	x	x	x	x	6.5	11.2%
O=C(Nc1ccc(N2CCN(C(=O)c3ccco3)CC2)cc1)c1cc(Br)ccc1Cl	23.1µM*	-4.9%	-0.1%	-15.0%	-8.2	-12.3%
O=S(=O)(NC[C@H]1O[C@@H](CO)[C@@H](O)[C@H]1N1CCCC1)c1cccs1	x	x	x	x	x	15.8µM*
O=C1CC(C(=O)Nc2ccc(Br)cc2)S/C(=N\N=C\c2ccco2)N1 (configuration not stated)	-7.2%	8.6%	6.31µM*	-1.8%	-8.1	376.0%
CC(C)C(=O)Nc1ccc(C(=O)N/N=C/c2cc(Br)cc(Br)c2O)cc1	u	u	-0.2%	u	-3.5	-21.7%
O=C(c1cccc(S(=O)(=O)N2CCCC2)c1)c1cccc(S(=O)(=O)N2CCCC2)c1	8.2µM*	0.2%	-0.4%	-14.9%	0.0	-12.5%
COC(=O)Cn1c(Br)nc2c1c(=O)n(C)c(=O)n2C	x	x	x	x	-35.3*	34.9%
O=C(Cc1scnc1-c1cccs1)NCCc1ccccc1	x	x	x	x	-2.0	u
CC(C)OC(=O)c1cn(-c2ccccc2)nc1-c1ccco1	-9.7%	12.0%	3.16µM*	0.7%	-0.1	-79.4%
C#CCOCCOCCOCCNc1nc(N2CCN(C(=O)Cn3cc(CCCCN)nn3)CC2)nc(N2CCN(C(=O)Cn3cc(CCCN=C(N)N)nn3)CC2)n1	-14.1%	-3.7%	0.6%	-1.3%	-6.1	2.51µM*
Cc1cc2ccccn2c1C(=O)c1ccncc1	-22.5%	x	0.2%	-13.1%	-9.3	-0.2%
COc1cc2c(cc1OC)C1(Nc3c-2c(Cc2ccccc2)nn3-c2ccccc2)C(=O)Nc2ccccc21 (configuration not stated)	11.6µM*	-2.1%	-0.1%	u	-5.9	u
CCOC(=O)c1cccc(NC(=O)c2cc[n+]([O-])cc2)c1	x	x	x	x	-4.7	22.7%
CCC1CCCCN1C(=O)Cn1c(-c2ccccc2)nc(C)cc1=O (configuration not stated)	x	x	x	x	-33.4*	2.7%
CC(=O)C1=C(C)N(Cc2ccc(F)cc2)C(=S)NC1c1cccc(Cl)c1 (configuration not stated)	x	x	x	x	x	44.7µM*
Cc1cccc(OCC(=O)NC(=S)NNC(=O)c2ccncc2)c1	u	-18.7%	-0.5%	u	-6.1	5.01µM*
Cc1ccc(C)c(NC(=O)c2ccccn2)c1	u	3.0%	3.4%	1.7%	-3.0	-6.6%
COc1cc(/C=C/c2nc(C#N)c(N3CCCC3)o2)cc(OC)c1OC	x	x	x	x	-1.0	u
C[C@](N)(Cc1ccc(O)c(O)c1)C(=O)O	-6.8%	1.5%	-0.1%	-3.8%	-2.4	u
CN(Cc1ccccc1)C1CCN(Cc2ccccc2F)CC1	x	x	x	x	-1.1	u
c1ccc(-c2cnc(-c3ccccc3)nn2)cc1	2.7%	12.7%	2.82µM*	9.2%	-8.6	-12.9%
